# Experimental data published in PubChem BioAssay AID1159580 (chemical genetic matrix, 2015).
# Where “and” joins values, the source holds several entries; their conditions need not be identical. Equal values may be shown once. The campaign covered roughly 5,500 compounds. About 2,000 (36%) were called active. Not shown: some 18% with an inconclusive outcome. The list shows a part of the results. Unmarked numbers belong to inactive results. Cut-off read from the data, not from the text of the source: active = normalized growth mostly below about 0.91 (no sharp cut-off); inconclusive = no clear call, values can overlap the other calls; inactive = mostly above about 0.92.
# Assay: chemical genetic growth profiling, strain panel (AID 1159580);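 note: tested at 20 µM; growth read once vehicle control cultures reached saturation at 30 °C; 1 = growth at the plate median or of vehicle wells; lower values mean less growth of the strain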
# Conditions: S. cerevisiae deletion strains, growth OD
smiles,measurement,setting,value
O=C1CN(/N=C\c2ccc([N+](=O)[O-])o2)C(=O)N1,normalized growth,"locus YAL013W, strain DEP1, stronger effect = lower value",0.993
same,normalized growth,"locus YAL021C, strain ccr4, stronger effect = lower value",0.98
same,normalized growth,"locus YAL026C, strain drs2, stronger effect = lower value",0.956
same,normalized growth,"locus YAL030W, strain snc1, stronger effect = lower value",0.986
same,normalized growth,"locus YBL061C, strain skt5, stronger effect = lower value",0.987
same,normalized growth,"locus YBR009C, strain hhf1, stronger effect = lower value",0.977
same,normalized growth,"locus YBR021W, strain FUR4, stronger effect = lower value",0.997
same,normalized growth,"locus YBR023C, strain chs3, stronger effect = lower value",0.982
same,normalized growth,"locus YBR171W, strain sec66, stronger effect = lower value",0.982
same,normalized growth,"locus YBR229C, strain ROT2, stronger effect = lower value",1.01
same,normalized growth,"locus YBR231C, strain swc5, stronger effect = lower value",0.977
same,normalized growth,"locus YBR279W, strain paf1, stronger effect = lower value",0.97
same,normalized growth,"locus YCL011C, strain gbp2, stronger effect = lower value",0.964
same,normalized growth,"locus YCL016C, strain dcc1, stronger effect = lower value",0.99
same,normalized growth,"locus YCL029C, strain bik1, stronger effect = lower value",1.01
same,normalized growth,"locus YCL061C, strain MRC1, stronger effect = lower value",0.986
same,normalized growth,"locus YCL069W, strain vba3, stronger effect = lower value",0.956
same,normalized growth,"locus YCR088W, strain abp1, stronger effect = lower value",0.966
same,normalized growth,"locus YDL005C, strain med2, stronger effect = lower value",0.967
same,normalized growth,"locus YDL035C, strain GPR1, stronger effect = lower value",0.978
same,normalized growth,"locus YDL040C, strain nat1, stronger effect = lower value",0.97
same,normalized growth,"locus YDL074C, strain BRE1, stronger effect = lower value",0.914
same,normalized growth,"locus YDL101C, strain DUN1, stronger effect = lower value",0.995
same,normalized growth,"locus YDL134C, strain PPH21, stronger effect = lower value",1
same,normalized growth,"locus YDL185W, strain tfp1, stronger effect = lower value",0.99
same,normalized growth,"locus YDL192W, strain arf1, stronger effect = lower value",0.991
same,normalized growth,"locus YDR001C, strain nth1, stronger effect = lower value",0.975
same,normalized growth,"locus YDR069C, strain doa4, stronger effect = lower value",0.94
same,normalized growth,"locus YDR101C, strain arx1, stronger effect = lower value",0.976
same,normalized growth,"locus YDR137W, strain rgp1, stronger effect = lower value",1.02
same,normalized growth,"locus YDR150W, strain NUM1, stronger effect = lower value",1
same,normalized growth,"locus YDR159W, strain sac3, stronger effect = lower value",0.954
same,normalized growth,"locus YDR162C, strain NBP2, stronger effect = lower value",0.99
same,normalized growth,"locus YDR195W, strain ref2",0.979
same,normalized growth,"locus YDR297W, strain sur2, stronger effect = lower value",0.983
same,normalized growth,"locus YDR318W, strain mcm21, stronger effect = lower value",0.973
same,normalized growth,"locus YDR334W, strain swr1, stronger effect = lower value",0.976
same,normalized growth,"locus YDR335W, strain msn5, stronger effect = lower value",0.986
same,normalized growth,"locus YDR388W, stronger effect = lower value",0.995
same,normalized growth,"locus YDR392W, strain spt3, stronger effect = lower value",0.68 (active)
same,normalized growth,"locus YDR502C, strain sam2, stronger effect = lower value",0.974
same,normalized growth,"locus YEL003W, strain gim4, stronger effect = lower value",0.942
same,normalized growth,"locus YEL037C, strain rad23, stronger effect = lower value",0.963
same,normalized growth,"locus YEL061C, strain CIN8 (second series), stronger effect = lower value",0.969
same,normalized growth,"locus YEL061C, strain CIN8, stronger effect = lower value",0.996
same,normalized growth,"locus YER015W, strain faa2, stronger effect = lower value",0.961
same,normalized growth,"locus YER016W, strain bim1, stronger effect = lower value",0.96
same,normalized growth,"locus YER110C, stronger effect = lower value",0.99
same,normalized growth,"locus YER111C, strain swi4, stronger effect = lower value",0.981
same,normalized growth,"locus YER155C, strain BEM2 (second series), stronger effect = lower value",0.854 (active)
same,normalized growth,"locus YER155C, strain BEM2, stronger effect = lower value",0.998
same,normalized growth,"locus YER167W, strain BCK2, stronger effect = lower value",0.985
same,normalized growth,"locus YFR010W, strain ubp6, stronger effect = lower value",0.942
same,normalized growth,"locus YGL078C, strain dbp3, stronger effect = lower value",0.977
same,normalized growth,"locus YGL086W, strain mad1, stronger effect = lower value",0.977
same,normalized growth,"locus YGL167C, strain pmr1, stronger effect = lower value",0.983
same,normalized growth,"locus YGL173C, strain kem1, stronger effect = lower value",0.987
same,normalized growth,"locus YGL227W, strain vid30, stronger effect = lower value",0.979
same,normalized growth,"locus YGL240W, strain doc1, stronger effect = lower value",0.922
same,normalized growth,"locus YGL248W, strain PDE1, stronger effect = lower value",1
same,normalized growth,"locus YGL253W, strain hxk2, stronger effect = lower value",0.976
same,normalized growth,"locus YGR078C, strain PAC10, stronger effect = lower value",0.975
same,normalized growth,"locus YGR135W, strain pre9, stronger effect = lower value",0.963
same,normalized growth,"locus YGR229C, strain SMI1, stronger effect = lower value",0.958
same,normalized growth,"locus YGR252W, strain gcn5, stronger effect = lower value",0.804
same,normalized growth,"locus YHR013C, strain ard1, stronger effect = lower value",0.942
same,normalized growth,"locus YHR027C, strain rpn1, stronger effect = lower value",0.985
same,normalized growth,"locus YHR030C, strain SLT2, stronger effect = lower value",0.991 and 0.902
same,normalized growth,"locus YHR079C, strain IRE1 (second series), stronger effect = lower value",0.989
same,normalized growth,"locus YHR079C, strain IRE1, stronger effect = lower value",0.91
same,normalized growth,"locus YHR094C, strain hxt1, stronger effect = lower value",0.999
same,normalized growth,"locus YHR129C, strain ARP1, stronger effect = lower value",1
same,normalized growth,"locus YHR142W, strain chs7, stronger effect = lower value",0.946
same,normalized growth,"locus YHR200W, strain rpn10, stronger effect = lower value",0.985
same,normalized growth,"locus YIL066C, strain RNR3, stronger effect = lower value",1.01
same,normalized growth,"locus YIL073C, strain SPO22, stronger effect = lower value",0.969
same,normalized growth,"locus YIL125W, strain kgd1, stronger effect = lower value",0.987
same,normalized growth,"locus YIR030C, strain dcg1, stronger effect = lower value",0.994
same,normalized growth,"locus YJL092W, strain hpr5, stronger effect = lower value",0.971
same,normalized growth,"locus YJL095W, strain BCK1 (second series), stronger effect = lower value",0.982
same,normalized growth,"locus YJL095W, strain BCK1, stronger effect = lower value",0.969 and 0.892
same,normalized growth,"locus YJL115W, strain asf1, stronger effect = lower value",0.951
same,normalized growth,"locus YJL129C, strain trk1, stronger effect = lower value",0.968
same,normalized growth,"locus YJL134W, strain LCB3, stronger effect = lower value",1
same,normalized growth,"locus YJL154C, strain vps35, stronger effect = lower value",0.971
same,normalized growth,"locus YJL164C, strain tpk1, stronger effect = lower value",0.957
same,normalized growth,"locus YJL166W, strain qcr8, stronger effect = lower value",0.964
same,normalized growth,"locus YJL168C, strain set2, stronger effect = lower value",0.989
same,normalized growth,"locus YJL187C, strain SWE1 (second series), stronger effect = lower value",1.01
same,normalized growth,"locus YJL187C, strain SWE1, stronger effect = lower value",0.973
same,normalized growth,"locus YJR043C, strain POL32, stronger effect = lower value",0.979
same,normalized growth,"locus YJR066W, strain TOR1, stronger effect = lower value",0.87
